In the supplement of paper PMC11417369:
± gives the standard deviation of the averaged measurements. In all, about 25,000 sequences were measured (“ln(normalized median fluorescence intensity)”: median about 8.9, highest 2% from about 10 on). Many of the other results were omitted from the sample, so the highest values are more common in it than they were.

The sequences below were run on PfAP2-LT AP2 domain (GST-tagged) (assay: gcPBM binding intensity (ln(normalized median fluorescence intensity)); higher = stronger DNA binding).
Method in brief: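 Binding of GST-tagged P. falciparum DNA-binding domains, expressed in E. coli and used at about 25 μg on average, was carried out for 1 h in 1× PBS containing 1% milk, 0.2 mg/ml BSA, 0.5% salmon testes DNA and 0.03% Triton X-100. The target was an Agilent 4 × 180k array of primer-extended double-stranded 36-bp intergenic genomic probes plus negative controls, read with Alexa488 anti-GST antibody at 488 nm. Binding intensity is the highest Masliner-normalised natural-log median intensity across replicate spots of either probe orientation.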

Sequence	gcPBM binding intensity (ln)
CTTACCAAAAAACACACACACACAAAATATATAAAT [CACACA_site1870]	10.1 ± 0.24
AAAATAAATAAATAAATAAATATATATATATATATA [XGTACX_negctrl_site345]	9.16 ± 0.3
GGCATATATATATGCACACATACATATATACATGTG [CACACA_site3859]	9.7 ± 0.3
CACATACACCCATACACACACATATATATTAAGATA [CACACA_site4459]	9.57 ± 0.38
TGCACAGACGGACACACACACAACTAAAAAATAATG [CACACA_site5424]	9.69 ± 0.61
TATATTTATAAGTGTACACATTATATAAATCCCTAT [CACACA_site6122]	8.65 ± 0.42
ATCAAATAGAGACACACACACCTAAACATAAAAGAA [CACACA_site7321]	9.78 ± 0.48
AATTAAATTACTTATACACACATAAAATGGGTGTAT [CACACA_site4703]	8.97 ± 0.37
AACCTATCTATAGGAACAATATATATATATATAATT [CACACA_negctrl_site1707]	8.98 ± 0.33
CGAAATCATATGTACACACACATATATATATATATA [CACACA_site2151]	10.1 ± 0.18
CATACAGATATATATACACACATACAGATAAATACA [CACACA_site4592]	9.3 ± 0.28
TACGCTCCCAGACACACACACACACCGATATAATAT [CACACA_site8098]	9.89 ± 0.23
ACTAAATAAATAAATATAATATATAAATATGTATGT [TGCATGCA_negctrl_site583]	8.78 ± 0.43
CAAGAAAAGAAACACACACACATATATATATATATA [CACACA_site3881]	10.4 ± 0.28
TTTATTTATTAATACACACACACACGCCCACAAAAT [CACACA_site6253]	9.995 ± 0.05
AACAGACATAGAAACACACATACATACATACATACA [CACACA_site2479]	9.53 ± 0.65
AGCACAGACGGACACACACACACACCCACAGACACA [CACACA_site4358]	10.1 ± 0.23
AAAAAAATATATATATATATATATATATATATATAT [TGCATGCA_negctrl_site7]	9.605 ± 0.064
TACATACATACATACACACACACATATAAATACATA [CACACA_site4626]	10.1 ± 0.4
TATATATATATATGTACACACACACCGATAAATAAA [CACACA_site8041]	9.69 ± 0.15
TTTTGGTATACGTAATTATATAATATGTTAATCAAT [CACACA_negctrl_site645]	8.61 ± 0.36
GTAAGAAACAGACACACACACATATAAATATAAATA [CACACA_site6515]	9.86 ± 0.49
ATCAAGCACCAACACACACACACACCCCCACCCACA [CACACA_site370]	10.6 ± 0.11

Sequence	gcPBM binding intensity (ln)
AAAAAGGATAAACACACACACACACCGATATATATA [CACACA_site8206]	10.34 ± 0.099
TATTAAGAAGAAAATTCACACATTTGTACCTCTCTT [CACACA_site4822]	8.86 ± 0.47
GTTCATAAATTAAACACACACACACCGCTGGATACC [CACACA_site5779]	9.77 ± 0.16
TATATATATATATATGTGCGCATTACTTTAAGAATA	9.6 ± 0.25
GGAACGTTCATATTTCCACACACAAAAAATAAATAT [CACACA_site9101]	9.31 ± 0.57
TAATAAATAAATGACACACACACACCCAAAAAAAAA [CACACA_site2623]	10.1 ± 0.41
AAAAAAAAAAGAAACACACACATATATATATATAAT [CACACA_site5052]	9.44 ± 0.35
AAGTAAAAAAATAGCACACACACAAAAACACCCACA [CACACA_site1291]	9.92 ± 0.16
TTATATTAAACAAACACACACATATAAATATAAATA [CACACA_site7174]	9.23 ± 0.3
AAAAAATACAAACACACACACACACCCATATATATA [CACACA_site3560]	10.21 ± 0.057
CACACGCACGAACACACACACACACGCACGCACATA [CACACA_site6305]	10.4 ± 0.13
ATACACTTTTATATATCAATACATTATGTATTAAGT [CACACA_negctrl_site421]	8.86 ± 0.35
TATTAATTTATATCAACACACAAAATCAATATACTT [CACACA_site1757]	8.7 ± 0.42
TTTAAACAAGGATCCACACACCCCAAAAAAAAAAGA [CACACA_site680]	9.26 ± 0.4
ATCAAGCACGGACACACACACACACCCAGACCCCCA [CACACA_site4360]	10.19 ± 0.099
ATATATATATATATATGTACATATGTATATTTTTTT [XGTACX_site1299]	9.77 ± 0.44
AGTATTATATATATATGTACATAATATACATATATA [XGTACX_site8514]	8.73 ± 0.36
AATATAAGCAAATACACACACACATATAAATATGTA [CACACA_site7741]	9.85 ± 0.35
TGTACACCCAGAAATGCACACACATATATATATATA [CACACA_site8716]	9.94 ± 0.29
AATATACAAAATATCACACATATAAAATAATATATA [CACACA_site6067]	8.88 ± 0.45
AAATATATTATAAATTGTACGTTTATATATATTATT [XGTACX_site5110]	8.69 ± 0.47
AAGGATATAACATACACACACACACCCATATATATA [CACACA_site4142]	10.08 ± 0.099
AAAAAAAATATATATGCACACACAAAAAAACAAATT [CACACA_site8349]	9.48 ± 0.37

Sequence	gcPBM binding intensity (ln)
AGACATATAATATATACACACATATATATATATATA [CACACA_site1066]	9.93 ± 0.085
TGAACAGACGAGCACACACACACATATATATATATA [CACACA_site1019]	10.3 ± 0.2
TATGAATATCTATACACACACATATATATACTCACT [CACACA_site1597]	9.39 ± 0.36
TACATACATAAACACACACACACATATATATATATA [CACACA_site8953]	10.2 ± 0.23
ATAAATAAAAACACAAAACAAAACAAAACAAAACAA [CACACA_negctrl_site1257]	8.82 ± 0.4
TATATATAATATATATATATGGAAATTCTTTTAAAT [XGTACX_negctrl_site50]	8.41 ± 0.38
AAGACTGCACTTTAAGCACACAAATATATTTTTTTT [CACACA_site8337]	8.86 ± 0.38
AGTATACGCAGACACACACACACATATATATATATA [CACACA_site1735]	10.22 ± 0.042
CCCACAAAGGAATATACACACATATATATATATATA [CACACA_site4091]	9.95 ± 0.18
CACACCCACCAACACACACACACACCCACCCATATA [CACACA_site366]	10.3 ± 0.12
AAAAAAAACAAACACACACACAAATATTTATATATT [CACACA_site436]	9.63 ± 0.22
AAACAAAAAATATATACACACTAAACATAAAAAAAA [CACACA_site4185]	9.02 ± 0.46
CATACATACATACATACACACATACAGATATATATA [CACACA_site4890]	9.4 ± 0.38
AGGAAAAAAGAAAAAACACACATAAATATATATATA [CACACA_site3085]	9.11 ± 0.38
GGATATATTATATGTACACACACATATAAGGGATTA [CACACA_site7884]	9.34 ± 0.31
TGAACCAGATTTAGAAGTACTAAATATTACATACAT [XGTACX_site2437]	8.7 ± 0.47
ATATGTTAAATTATTCGTACGTAAAAAAAAATGGAT [XGTACX_site3465]	8.81 ± 0.37
ATATATATATATATATAATATATAATATATATATAT [CACACA_negctrl_site96]	9.01 ± 0.11
AACGCACGAGGACACACACACATATTTATATTTATA [CACACA_site6608]	9.82 ± 0.41
TAACATGATATATAATGTACATATAAGATATTTATA [XGTACX_site4383]	8.79 ± 0.45
AAAAAATTATTAATTTGTACATAAATAACCAAAAAA [XGTACX_site2488]	8.49 ± 0.52
AAAATTGGTGAAAATGAAAATATGATTATATGTATA [XGTACX_negctrl_site505]	8.56 ± 0.53
AAAAAAAAAAAAAATACACACACACCGATATATATA [CACACA_site8142]	9.775 ± 0.092

Sequence	gcPBM binding intensity (ln)
AAGGAATAATATAAAACACACACATAAATATAAATA [CACACA_site9115]	9.6 ± 0.42
AGGACAAGGGTTACATGTACATATATATATATATAT [XGTACX_site901]	10.2 ± 0.14
ACCAAATCATATATAGCACACAAATTCTTTATTATT [CACACA_site8911]	8.94 ± 0.38
TTTATTATCTTATTCACACACATATATAAATATGTA [CACACA_site7369]	9.06 ± 0.42
AAAAAAAACAGACACACACACAAATACATACACAAA [CACACA_site705]	9.72 ± 0.31
ATATAATAAATATGTTGTACTATAAAAAATAGCCAT [XGTACX_site4710]	8.78 ± 0.33
ATTTTCTATTTTATTTGTACGTAATTTAATTTTTTT [XGTACX_site3609]	8.96 ± 0.53
CAAACAAACGGACACACACACACACCCAAAAATGAT [CACACA_site5363]	10.1 ± 0.18
CCCCCCGTGTTATATACACACATAATCAAATAAAAT [CACACA_site4111]	11.1 ± 0.44
ATTCATATGAAACACACACACACACCCATAAAAAAA [CACACA_site3246]	10.2 ± 0.2
ATATGGAATAATACGCGTACACACATATATATATTA [XGTACX_site307]	9.34 ± 0.3
ACCCATATAATATATACACACATATATATATATATA [CACACA_site4731]	9.855 ± 0.035
TTGAAAATACAAAATTGTACAAAGATTTAAATAAAA [XGTACX_site1182]	8.7 ± 0.49
AAAAAAAAAAAACACACACACACACCGATACATACA [CACACA_site8849]	10.4 ± 0.085
TTATATTATGGACACACACACAAAAAAAAAAAAAAA [CACACA_site7744]	9.32 ± 0.51
AAATATATATATATATATATATATGTGTGTGTATAT [GTGCAC_negctrl_site1]	9.79 ± 0.45
TACACATACAGACATACACACATACCCATATACTCA [CACACA_site5037]	9.6 ± 0.41
AAAAAAAACAAATACACACGCACACCGAAAAAAAAA [CACACA_site803]	9.6 ± 0.39
TTATATTAAACAAACACACACATATATATATATATA [CACACA_site2382]	9.54 ± 0.49
ATTTTTATTTTATATACACACAATAATAATATAATA [CACACA_site4015]	8.62 ± 0.36
